Results published in PubChem BioAssay.
For some assays here: Potency and affinity values are given separately. The source made the active and inactive calls.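 How the source made its calls, unless noted: active means primary screen hit whose fluorescence ratio, in both repeats, exceeds the weak agonist control mean by 3 SD; inactive means the rest.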

Assays:
[1] = system: TRPC4 beta (transient receptor potential cation channel C4), mouse; test: TRPC4 cation channel opening, retest – cell-based, Fluo4 calcium, HEK293 TRPC4beta/mu-opioid, duplicates, 10 µM, confirmation (AID 2426;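 active means fluorescence ratio normalized to control raised more than 50% in primary screen plus both repeat runs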;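 on activation: percent rise of integrated ratio over buffer wells lacking compound which define 0%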); conditions: Fluo4 calcium fluorescence, at 10 µM; stronger effect = higher value
[2] = system: transient receptor potential cation channel C4 beta (TRPC4), mouse; test: TRPC4 cation channel opening, second retest – cell-based, second round, Fluo4, HEK293 TRPC4beta/mu-opioid, 1 µM, confirmation (AID 2461;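 active means primary screen active and over 50% activation in each of two duplicate runs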;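 on activation: 0% = wells without test compound as baseline of integrated fluorescence ratio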); conditions: Fluo4 calcium fluorescence, at 1 µM; stronger effect = higher value
[3] = system: TRPC4 (transient receptor potential cation channel C4 beta), mouse; test: potentiation of DAMGO EC20 TRPC4 response – cell-based, second round, Fluo-4, HEK293 TRPC4beta/mu-opioid, 1 µM, confirmation (AID 2554); conditions: DAMGO EC20, Fluo-4 calcium flux, at 1 µM; stronger effect = higher value
[4] = system: TRPC4 beta (transient receptor potential cation channel C4), mouse; test: potentiation of DAMGO EC20 TRPC4 response – cell-based, Fluo-4, HEK293 TRPC4beta/mu-opioid, confirmation (AID 2555;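 active means primary screen hit whose calcium fluorescence ratio, in both repeats, exceeds the weak agonist control mean by 3 SD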); conditions: DAMGO EC20, Fluo-4 calcium flux, at 10 µM; stronger effect = higher value
[5] = molecular target: Short transient receptor potential channel 4 (Mus musculus) (UniProt Q9QUQ5); test: blockers of DAMGO-evoked TRPC4 calcium flux – cell-based, Fluo4, HEK293 TRPC4beta/mu-opioid, confirmation (AID 2636;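 active means calcium signal cut by more than 3 SD below the full-agonist control yet still positive, in both repeats and the earlier primary screen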); conditions: at 10 µM; stronger effect = higher value
[6] = molecular target: Short transient receptor potential channel 4 (Mus musculus) (UniProt Q9QUQ5); test: blockers of DAMGO-evoked TRPC4 calcium flux – cell-based, second round, Fluo4, HEK293 TRPC4beta/mu-opioid, 1 µM, confirmation (AID 2637;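 active means calcium signal ratio cut to more than 3 SD under the fully stimulated control mean yet still positive, in both repeats and the primary screen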); conditions: at 1 µM; stronger effect = higher value
[7] = molecular target: Short transient receptor potential channel 4 (Mus musculus) (UniProt Q9QUQ5); test: potentiation of DAMGO-evoked TRPC4 calcium signal – cell-based, HEK293 TRPC4/mu-opioid, Fluo-4 calcium, EC20 DAMGO, dose response (AID 434941;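 active means earlier screen potentiator hit that boosts the TRPC4 ion channel at some dose, with a dose response; inactive means no potentiation, no dose response, or not a prior hit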;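 further: calcium entry triggered by an EC20 dose of DAMGO at the co-expressed mu-opioid receptor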)
[8] = molecular target: Short transient receptor potential channel 4 (Mus musculus) (UniProt Q9QUQ5); test: block of DAMGO-driven TRPC4 calcium entry – cell-based, HEK293 TRPC4/mu-opioid, Fluo-4 calcium, dose response (AID 434942;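 active means primary screen inhibitor hit that blocks the TRPC4 channel at some tested dose, yielding a dose curve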)
[9] = molecular target: Short transient receptor potential channel 6 (Mus musculus) (UniProt Q61143); test: TRPC6 blockade by TRPC4 inhibitor hits – cell-based, HEK293, membrane potential dye, duplicate, selectivity assay for TRPC4 inhibitor project, confirmation (AID 434948;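 active means active in primary screen and both duplicates, each dropping signal beyond three positive-control SD with fluorescence still positive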); conditions: HEK293 TRPC6, membrane potential dye fluorescence, at 10 µM, stimulated with maximal-effect acetylcholine; stronger effect = higher value
[10] = molecular target: Short transient receptor potential channel 6 (Mus musculus) (UniProt Q61143); test: TRPC6 opening by TRPC4 activator hits – cell-based, HEK293, membrane potential dye, duplicate, selectivity assay for TRPC4 activator project, confirmation (AID 434950;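 active means membrane potential signal rise above negative control mean plus 3 SD in both duplicates, also active in the earlier TRPC4 screen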;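 on activation: 0% = buffer only wells and 100% = acetylcholine maximal-effect wells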); conditions: HEK293 TRPC6, membrane potential fluorescence, at 10 µM; activation: stronger effect = higher value; outcome: activation
[11] = molecular target: Short transient receptor potential channel 6 (Mus musculus) (UniProt Q61143); test: positive modulators of mouse TRPC6 channel – HEK293 cells, membrane potential dye, duplicate, selectivity assay for TRPC4 potentiator project, confirmation (AID 434952;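 active means compound raising the membrane signal above positive-control mean plus 3 SD in both repeats, and a primary screen hit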); conditions: HEK293 TRPC6, membrane potential dye fluorescence, at 10 µM, maximal acetylcholine added after compound; stronger effect = higher value
[12] = molecular target: Short transient receptor potential channel 4 (Mus musculus) (UniProt Q9QUQ5); test: calcium flux activators in TRPC4/5HT1a cells, counter-screen for TRPC4 activator project, cell-based, second counter screen, HEK293 TRPC4/5HT1a, Fluo-4 (AID 434977;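 active means calcium signal rise above buffer-control mean plus 5 SD in both duplicates, and also a hit in the primary screen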;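 on activation: plate controls were assay buffer for no effect and maximal serotonin response for full effect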); conditions: Fluo-4 calcium flux, at 10 µM; stronger effect = higher value
[13] = serotonin-gated TRPC4 signal block – cell-based, second counter screen, HEK293 TRPC4/5HT1a, Fluo-4, counter-screen for TRPC4 inhibitor project, confirmation (AID 434978;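 active means primary screen active whose calcium signal fell more than 3 SD beyond the full-serotonin control mean in both duplicate plates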;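 further: serotonin given first at submaximal then at maximal dose after compound preincubation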); conditions: Fluo-4 calcium flux, at 10 µM, serotonin added to trigger calcium flux; stronger effect = higher value
[14] = system: TRPC4 (mouse), co-expressed with 5HT1a in HEK293; test: enhancement of serotonin-evoked TRPC4 response – cell-based, second counter screen, HEK293 TRPC4/5HT1a, Fluo-4, counter-screen for TRPC4 potentiator project, confirmation (AID 434979;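 active means signal rise over 3 SD above mean of control wells given weak agonist, in both repeats and first screen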); conditions: Fluo-4 calcium flux, at 10 µM, serotonin added at its EC20 dose; stronger effect = higher value
[15] = nonspecific calcium rise without TRPC4 – cell-based, HEK293 mu-opioid receptor line, counter-screen for TRPC4 activator project, confirmation (AID 449723;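 active means hit in primary screen, with calcium signal over 5 SD above buffer well mean in both duplicates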;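 further: counter screen cells carry the mu-opioid receptor alone and lack TRPC4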); conditions: HEK293 mu-opioid cells, Fluo-4 calcium fluorescence, at 10 µM; stronger effect = higher value
[16] = nonspecific potentiation of DAMGO calcium response – cell-based, HEK293 mu-opioid receptor line, counter-screen for TRPC4 allosteric potentiator project, confirmation (AID 449724;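 active means calcium signal rise more than 3 SD above the low-dose agonist control mean, in both duplicate plates and the primary screen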); conditions: HEK293 mu-opioid receptor cells, Fluo-4 calcium flux, at 10 µM, compound added before EC20 DAMGO stimulus; stronger effect = higher value

Measured: activation

Sequence of Short transient receptor potential channel 4 (Mus musculus) (Q9QUQ5 whole entry, looked up): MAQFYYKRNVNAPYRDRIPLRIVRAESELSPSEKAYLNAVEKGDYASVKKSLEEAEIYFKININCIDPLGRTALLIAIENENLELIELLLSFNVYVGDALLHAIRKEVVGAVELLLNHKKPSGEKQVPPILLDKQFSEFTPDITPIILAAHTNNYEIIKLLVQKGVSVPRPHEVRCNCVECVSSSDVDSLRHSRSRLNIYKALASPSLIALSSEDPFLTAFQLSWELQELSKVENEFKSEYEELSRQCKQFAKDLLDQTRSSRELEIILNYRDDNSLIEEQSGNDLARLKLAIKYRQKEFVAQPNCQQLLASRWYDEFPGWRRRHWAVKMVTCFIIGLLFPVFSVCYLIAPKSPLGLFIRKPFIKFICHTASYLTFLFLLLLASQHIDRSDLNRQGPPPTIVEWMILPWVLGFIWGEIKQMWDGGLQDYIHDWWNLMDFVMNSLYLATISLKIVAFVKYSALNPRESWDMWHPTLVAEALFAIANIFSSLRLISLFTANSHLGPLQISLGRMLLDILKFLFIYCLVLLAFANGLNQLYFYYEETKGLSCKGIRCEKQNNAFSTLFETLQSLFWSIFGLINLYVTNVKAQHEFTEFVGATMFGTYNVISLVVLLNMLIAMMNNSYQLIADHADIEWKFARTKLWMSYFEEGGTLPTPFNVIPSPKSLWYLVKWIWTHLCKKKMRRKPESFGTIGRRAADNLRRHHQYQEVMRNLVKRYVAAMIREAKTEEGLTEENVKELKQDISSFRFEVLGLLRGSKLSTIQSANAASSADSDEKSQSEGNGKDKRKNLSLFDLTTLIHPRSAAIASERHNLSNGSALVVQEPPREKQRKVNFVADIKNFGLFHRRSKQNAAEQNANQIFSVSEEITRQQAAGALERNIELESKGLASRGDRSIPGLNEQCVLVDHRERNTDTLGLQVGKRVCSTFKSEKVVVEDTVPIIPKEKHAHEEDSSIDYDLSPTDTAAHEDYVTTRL
Sequence of Short transient receptor potential channel 6 (Mus musculus) (Q61143 whole entry, looked up): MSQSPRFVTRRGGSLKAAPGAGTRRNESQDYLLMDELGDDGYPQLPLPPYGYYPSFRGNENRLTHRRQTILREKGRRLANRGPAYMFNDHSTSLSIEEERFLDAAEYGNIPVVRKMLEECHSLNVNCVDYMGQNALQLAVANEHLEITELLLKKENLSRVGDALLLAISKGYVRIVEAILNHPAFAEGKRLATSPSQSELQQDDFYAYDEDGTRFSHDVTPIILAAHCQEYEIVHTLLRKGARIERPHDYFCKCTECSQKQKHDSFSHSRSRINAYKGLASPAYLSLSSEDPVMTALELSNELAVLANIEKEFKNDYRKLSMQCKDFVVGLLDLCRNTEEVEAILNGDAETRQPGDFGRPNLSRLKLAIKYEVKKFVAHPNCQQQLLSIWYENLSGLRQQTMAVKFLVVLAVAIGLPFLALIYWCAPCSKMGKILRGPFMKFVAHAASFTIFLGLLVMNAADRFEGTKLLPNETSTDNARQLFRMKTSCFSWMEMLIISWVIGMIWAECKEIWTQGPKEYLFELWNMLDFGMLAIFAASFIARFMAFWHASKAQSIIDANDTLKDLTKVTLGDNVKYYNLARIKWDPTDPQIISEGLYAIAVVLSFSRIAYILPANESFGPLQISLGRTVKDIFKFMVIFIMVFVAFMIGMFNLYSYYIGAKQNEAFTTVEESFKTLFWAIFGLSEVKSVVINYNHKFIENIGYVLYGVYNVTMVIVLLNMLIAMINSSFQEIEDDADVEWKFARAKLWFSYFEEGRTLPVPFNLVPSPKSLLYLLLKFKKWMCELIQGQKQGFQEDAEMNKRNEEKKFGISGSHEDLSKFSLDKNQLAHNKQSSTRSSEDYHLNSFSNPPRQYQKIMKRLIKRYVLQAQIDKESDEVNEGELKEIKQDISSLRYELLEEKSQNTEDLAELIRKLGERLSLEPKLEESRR

CCOc1ccccc1N(CC(=O)N1CCOCC1)S(=O)(=O)c1ccc(SC)cc1
active: [1] 164% | [10] 89% | [12] 134% | [15] 111%
inactive: all other assays above

Cc1ccccc1NC(=S)NCC(c1cccnc1)N(C)C (centres undefined)
active: [1] 112% | [2] 111% | [10] 32%
inactive: all other assays above

CCCCN(CC)CCCNC(=O)c1csc2c1CCCCC2
active: [1] 211% | [10] 66.5% | [12] 78.6%
inactive: all other assays above

O=C(CC(=O)c1c(F)cccc1Cl)c1ccccc1O
active: [1] 157% | [10] 37% | [12] 98.7% | [15] 33.3%
inactive: all other assays above

NC(=O)C1CCCN(CCc2ccccc2)C1 (centres undefined)
active: [1] 157% | [2] 133% | [12] 74.3%
inactive: all other assays above

COc1cc(OC)cc(C(=O)NC(=S)NNC(=O)Cc2cccs2)c1
active: [1] 101% | [12] 58.2% | [15] 20.6%
inactive: all other assays above

COc1ccc(-c2nn(-c3ccccc3C)cc2CNC(C)c2cn(C)nc2C)cc1F (centres undefined)
active: [1] 206% | [2] 74% | [10] 31%
inactive: all other assays above

CCOC(=O)c1ccc(NC(=O)NCCc2cnc[nH]2)cc1
active: [1] 147% | [2] 136% | [10] 38% | [12] 90.7%
inactive: all other assays above

CC1CCN(CCCNS(=O)(=O)c2cc(Br)cc3c2N(C(=O)C2CC2)CC3)CC1
active: [1] 91% | [2] 63% | [12] 26.3%
inactive: all other assays above

CCn1cc(CNCc2cn(-c3ccccc3C)nc2-c2ccc(OC)c(F)c2)cn1
active: [1] 163% | [2] 74%
inactive: all other assays above

NCCNC(=O)c1c(NC(=O)c2ccccc2)sc2c1CCCC2
active: [1] 165%
inactive: all other assays above

COc1ccc(C(=O)NNC(=S)NC(=O)c2cccs2)cc1
active: [10] 41.5% | [12] 42.7%
inactive: all other assays above

CSc1ccc(C(=O)NCC(c2ccco2)N(C)C)cc1[N+](=O)[O-] (centres undefined)
active: [1] 341% | [2] 228% | [12] 45.6%
inactive: all other assays above

CCCCN(CC)CCNC(=O)c1cc2c(-c3ccc(Cl)cc3)nn(C)c2s1
active: [12] 20.5%
inactive: all other assays above
